PubChem BioAssay (NCI)
About 79,000 compounds went through this panel and 15% of them were active in at least one assay; those are over-represented in the sample as a whole. The source made the active and inactive calls. Rule as the data show it: active = growth inhibition above about 70%; inactive = the rest.

Assays:
[1] = NCI Yeast Anticancer Drug Screen. Data for the rad52 strain (AID 147);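 also: 0% = growth of vehicle-treated control cultures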; details: S. cerevisiae rad52 mutant growth inhibition, hits give high values
Method in brief: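 Compounds are applied to a genetically defined yeast strain lacking normal DNA damage repair, and inhibition of growth is expressed relative to cultures given vehicle only.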

[2] = NCI Yeast Anticancer Drug Screen. Data for the wt1 strain (AID 149);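 also: 0% = growth of vehicle-treated wt1 cultures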; details: S. cerevisiae wt1 strain (SPY 50644) growth inhibition, hits give high values
Method in brief: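 wt1 yeast, compound-treated; % growth inhibition vs vehicle control.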

[3] = NCI Yeast Anticancer Drug Screen. Data for the rad50EPP+ strain (AID 151);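 also: 0% = growth of vehicle-treated control cultures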; details: S. cerevisiae rad50 mutant strain, hits give high values
Method in brief: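 Compounds were applied to the rad50EPP+ yeast strain, which bears a defined DNA repair alteration, and growth inhibition was determined relative to vehicle-treated cultures.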

[4] = NCI Yeast Anticancer Drug Screen. Data for the mgt1 strain (AID 153); details: S. cerevisiae mgt1 mutant growth inhibition, hits give high values
Method in brief: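 Strain: mgt1 yeast, one of a set carrying defined DNA damage repair or cell cycle control alterations. Compound-treated growth compared with vehicle.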

[5] = NCI Yeast Anticancer Drug Screen. Data for the rad50 strain (AID 155);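 also: 0% = growth of vehicle-only cultures of the same strain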; details: S. cerevisiae rad50 strain growth inhibition, hits give high values
Method in brief: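 Genetically altered yeast (DNA repair pathway); compound treatment; growth inhibition vs vehicle ctrl.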

[6] = NCI Yeast Anticancer Drug Screen. Data for the mec2-1 strain (AID 157); details: S. cerevisiae mec2-1 strain, hits give high values
Method in brief: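 Strain: mec2-1 (DNA repair/cell cycle alteration). Compound exposure, then growth measured; inhibition expressed relative to vehicle.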

[7] = NCI Yeast Anticancer Drug Screen. Data for the rad14 strain (AID 159);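 also: 0% = growth of vehicle-treated control cultures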; details: S. cerevisiae rad14 strain growth inhibition, hits give high values
Method in brief: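 Test compounds were applied to a repair-deficient yeast strain. Its growth was then compared with that of cultures given vehicle alone, and inhibition was expressed relative to those controls.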

[8] = NCI Yeast Anticancer Drug Screen. Data for the sgs1 mgt1 strain (AID 161);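 also: 0% = growth of cultures given vehicle only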; details: S. cerevisiae sgs1 mgt1 strain, hits give high values
Method in brief: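 Genetically altered yeast, compound exposure, growth inhibition relative to vehicle.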

[9] = NCI Yeast Anticancer Drug Screen. Data for the CLN2oe strain (AID 163);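 also: 0% = growth of vehicle-only control cultures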; details: S. cerevisiae CLN2oe strain, hits give high values
Method in brief: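 Growth of a genetically modified yeast strain is measured after compound exposure and compared with cultures given vehicle alone.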

[10] = NCI Yeast Anticancer Drug Screen. Data for the cln2 rad14 strain (AID 165);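 also: 0% = growth equal to vehicle treated cultures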; details: S. cerevisiae cln2 rad14 strain, hits give high values
Method in brief: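 Compounds are applied to the cln2 rad14 yeast strain, and growth is then compared with that of vehicle-treated cultures to give inhibition.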

[11] = NCI Yeast Anticancer Drug Screen. Data for the bub3 strain (AID 167); details: S. cerevisiae bub3 mutant strain, hits give high values
Method in brief: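 Yeast carrying a defined mutation is treated with each compound, and growth is compared with that of vehicle-exposed cells to give inhibition.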

[12] = NCI Yeast Anticancer Drug Screen. Data for the wt2 strain (AID 169);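 also: 0% = growth of vehicle-treated yeast cultures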; details: S. cerevisiae wt2 strain growth inhibition, hits give high values
Method in brief: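 This strain belongs to a panel of yeast strains with defined genetic alterations in DNA damage repair or cell cycle control. Compounds are applied, and growth inhibition is measured against vehicle-treated cultures.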

[13] = NCI Yeast Anticancer Drug Screen. Data for the mlh1 strain (AID 171);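 also: 0% = growth of vehicle-treated control cultures of the same strain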; details: S. cerevisiae mlh1 strain growth inhibition, hits give high values
Method in brief: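 Growth of the mutant yeast strain after compound exposure, expressed as inhibition relative to vehicle-only controls.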

[14] = NCI Yeast Anticancer Drug Screen. Data for the sgs1 strain (AID 173);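 also: 0% = growth of vehicle-only control cultures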; details: S. cerevisiae sgs1 mutant, hits give high values
Method in brief: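 Growth of a yeast strain bearing a defined genetic alteration is measured after compound treatment. Inhibition is expressed relative to vehicle-only controls.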

[15] = NCI Yeast Anticancer Drug Screen. Data for the mlh1 rad18 strain (AID 175); details: S. cerevisiae mlh1 rad18 strain growth inhibition, hits give high values
Method in brief: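 Read-out is yeast growth inhibition, calculated against vehicle-only controls. The compound was applied to a strain engineered with DNA damage repair alterations.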

[16] = NCI Yeast Anticancer Drug Screen. Data for the rad18 strain (AID 177); details: S. cerevisiae rad18 mutant growth inhibition, hits give high values
Method in brief: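 Growth of the mutant yeast strain after compound exposure, normalised to vehicle-only cultures.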

[17] = at 5.0 µM (retest, dose inferred, filed as 0.5)
[18] = at 50.0 µM (retest, dose inferred, filed as 5.0)

Measured: growth inhibition

Cc1cc(O)cc(O)c1N=Nc1ccc([N+](=O)[O-])cc1
active: [5]; [18] 98% | [5]; at 50.0 µM 70.3% | [6]; [18] 95% | [10]; [18] 72% | [10]; at 50.0 µM 72.7% | [15]; [18] 99%
inactive: [1]; at 1.2 µM 5% | [1]; at 3.7 µM 12% | [1]; at 11.0 µM 11% | [1]; at 33.0 µM 20% | [1]; at 100.0 µM 32% | [2]; at 1.2 µM 12% | [2]; at 3.7 µM 17% | [2]; at 11.0 µM 21% | [2]; at 33.0 µM 51% | [2]; at 100.0 µM 62% | [3]; at 1.2 µM 18% | [3]; at 3.7 µM 12% | [3]; at 11.0 µM 15% | [3]; at 33.0 µM 22% | [3]; at 100.0 µM 21% | [4]; at 1.2 µM 11% | [4]; at 3.7 µM 15% | [4]; at 11.0 µM 23% | [4]; at 33.0 µM 59% | [4]; at 100.0 µM 64% | [5]; at 1.2 µM -6% | [5]; at 3.7 µM 2% | [5]; [17] 47% | [5]; at 11.0 µM -1% | [5]; at 33.0 µM 18% | [5]; at 100.0 µM 31% | [6]; at 1.2 µM 7% | [6]; at 3.7 µM 8% | [6]; [17] 54% | [6]; at 11.0 µM 8% | [6]; at 33.0 µM 46% | [6]; at 50.0 µM 36.1% | [6]; at 100.0 µM 63% | [7]; at 1.2 µM -18% | [7]; at 3.7 µM -21% | [7]; at 11.0 µM -14% | [7]; at 33.0 µM 38% | [7]; at 100.0 µM 61% | [8]; [17] 3% | [8]; [18] 25% | [8]; at 50.0 µM 46.6% | [9]; at 1.2 µM 24% | [9]; at 3.7 µM 22% | [9]; at 11.0 µM 30% | [9]; at 33.0 µM 42% | [9]; at 100.0 µM 55% | [10]; [17] 24% | [11]; at 1.2 µM 4% | [11]; at 3.7 µM 26% | [11]; [17] 16% | [11]; at 11.0 µM 43% | [11]; at 33.0 µM 56% | [11]; [18] 49% | [11]; at 50.0 µM 43.1% | [11]; at 100.0 µM 62% | [12]; at 1.2 µM 5% | [12]; at 3.7 µM 11% | [12]; at 11.0 µM -4% | [12]; at 33.0 µM 26% | [12]; at 100.0 µM 45% | [13]; at 1.2 µM -10% | [13]; at 3.7 µM -2% | [13]; at 11.0 µM -3% | [13]; at 33.0 µM 23% | [13]; at 100.0 µM 33% | [14]; at 1.2 µM -3% | [14]; at 3.7 µM -2% | [14]; at 11.0 µM 4% | [14]; at 33.0 µM 32% | [14]; at 100.0 µM 47% | [15]; [17] 48% | [15]; at 50.0 µM 55.8% | [16]; at 1.2 µM 5% | [16]; at 3.7 µM 3% | [16]; at 11.0 µM 8% | [16]; at 33.0 µM 11% | [16]; at 100.0 µM 32%

COC1=CC(=O)C2C(C1=O)C(c1ccc(Cl)cc1)[C@@H]2C (stereo partly specified)
active: [1]; at 11.0 µM 98% | [1]; at 33.0 µM 99% | [1]; at 100.0 µM 99% | [2]; at 11.0 µM 99% | [2]; at 33.0 µM 99% | [2]; at 100.0 µM 99% | [3]; at 11.0 µM 98% | [3]; at 33.0 µM 98% | [3]; at 100.0 µM 98% | [4]; at 11.0 µM 99% | [4]; at 33.0 µM 99% | [4]; at 100.0 µM 99% | [5]; at 11.0 µM 98% | [5]; at 33.0 µM 98% | [5]; [18] 98% | [5]; at 50.0 µM 90.5% | [5]; at 100.0 µM 98% | [6]; at 11.0 µM 99% | [6]; at 33.0 µM 98% | [6]; [18] 99% | [6]; at 50.0 µM 93.8% | [6]; at 100.0 µM 99% | [7]; at 11.0 µM 98% | [7]; at 33.0 µM 99% | [7]; at 100.0 µM 99% | [8]; [18] 98% | [8]; at 50.0 µM 92% | [9]; at 11.0 µM 99% | [9]; at 33.0 µM 99% | [9]; at 100.0 µM 99% | [10]; [18] 98% | [10]; at 50.0 µM 90.5% | [11]; at 11.0 µM 99% | [11]; at 33.0 µM 99% | [11]; [18] 99% | [11]; at 50.0 µM 90.8% | [11]; at 100.0 µM 99% | [12]; at 11.0 µM 94% | [12]; at 33.0 µM 98% | [12]; at 100.0 µM 99% | [13]; at 11.0 µM 98% | [13]; at 33.0 µM 99% | [13]; at 100.0 µM 99% | [14]; at 11.0 µM 99% | [14]; at 33.0 µM 99% | [14]; at 100.0 µM 98% | [15]; [18] 98% | [15]; at 50.0 µM 90.5% | [16]; at 11.0 µM 97% | [16]; at 33.0 µM 99% | [16]; at 100.0 µM 99%
inactive: [1]; at 1.2 µM 12% | [1]; at 3.7 µM 25% | [2]; at 1.2 µM 11% | [2]; at 3.7 µM 23% | [3]; at 1.2 µM 29% | [3]; at 3.7 µM 64% | [4]; at 1.2 µM 21% | [4]; at 3.7 µM 30% | [5]; at 1.2 µM 2% | [5]; at 3.7 µM 12% | [5]; [17] 4% | [6]; at 1.2 µM 34% | [6]; at 3.7 µM 49% | [6]; [17] -12% | [7]; at 1.2 µM -3% | [7]; at 3.7 µM 12% | [8]; [17] -10% | [9]; at 1.2 µM 19% | [9]; at 3.7 µM 29% | [10]; [17] 30% | [11]; at 1.2 µM 24% | [11]; at 3.7 µM 53% | [11]; [17] 41% | [12]; at 1.2 µM 6% | [12]; at 3.7 µM 22% | [13]; at 1.2 µM 20% | [13]; at 3.7 µM 39% | [14]; at 1.2 µM 33% | [14]; at 3.7 µM 48% | [15]; [17] 23% | [16]; at 1.2 µM 14% | [16]; at 3.7 µM 29%

C(=C\c1ccccc1)/COc1ccccc1C(N1CCOCC1)n1nc2ccccc2n1 (stereo unspecified)
active: [1]; at 33.0 µM 85% | [1]; at 100.0 µM 97% | [2]; at 33.0 µM 88% | [2]; at 100.0 µM 98% | [3]; at 100.0 µM 95% | [4]; at 33.0 µM 91% | [4]; at 100.0 µM 98% | [5]; at 33.0 µM 96% | [5]; [18] 98% | [5]; at 50.0 µM 98.1% | [5]; at 100.0 µM 97%
inactive: [1]; at 1.2 µM 3% | [1]; at 3.7 µM 3% | [1]; at 11.0 µM 13% | [2]; at 1.2 µM 32% | [2]; at 3.7 µM 36% | [2]; at 11.0 µM 33% | [3]; at 1.2 µM -5% | [3]; at 3.7 µM 1% | [3]; at 11.0 µM 25% | [3]; at 33.0 µM 64% | [4]; at 1.2 µM 8% | [4]; at 3.7 µM 9% | [4]; at 11.0 µM 20% | [5]; at 1.2 µM -6% | [5]; at 3.7 µM -21% | [5]; [17] -9% | [5]; at 11.0 µM 8% | [6]; at 1.2 µM -19% | [6]; at 3.7 µM -13%
